Luciferase inh: Firefly luciferase inhibition profiling of diverse chemical library using quantitative high-throughput screening | purified P. pyralis luciferase, luminescence, biochemical | AID 1347043, 2019 | hit rate 2.5% among 76,000 | Potency, µM (doses to about 115 µM), most hits filed as inhibitors | Luciferin 4-monooxygenase (Photinus pyralis), P08659; further: nearly all actives have a fitted effect of over 65% in size
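Luminescence read by CCD imager after adding enzyme (10nM final) to wells holding compound, titrated in qHTS. Substrates 10uM each D-luciferin and ATP; buffer 50mM Tris acetate pH 7.5, 10mM Mg acetate, Tween-20, BSA.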
GPT2 inh: Primary qHTS assay for inhibitors of Glutamate pyruvate transaminase 2 (GPT2). hit rate 0.25% among 100,000. Potency, µM (highest dose often 57.7 µM), most hits filed as inhibitors. Recombinant GPT2, coupled pyruvate oxidase/HRP Amplex Red fluorescence. Alanine aminotransferase 2 (Homo sapiens), Q8TD30; further: nearly all actives have a fitted effect of over 60% in size
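Inhibition is scored from Amplex Red fluorescence generated when pyruvate oxidase and HRP act on pyruvate released by GPT2. Reactions contain 10ng/uL enzyme, 250uM a-KG and 2mM L-alanine and run 30 min at room temperature.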
3T3 cytotox: Cytotoxic Profiling in NIH 3T3 Cell Line of Diverse Libraries Using Quantitative High-Throughput Screening; NIH 3T3 viability, CellTiter-Glo ATP luminescence, 48-72 h; hit rate 4.3% among 94,000; Potency, µM (titrated, usually from 96.7 µM), actives largely listed as inhibitors; AID 1345082, 2018; further: nearly all actives have a fitted effect of over 55% in size
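ATP-dependent luminescence (CellTiter-Glo) served as the viability signal for NIH 3T3 cells treated with compound for 48 or 72 hr at 37 °C.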
hNpr1 antagonist: Natriuretic polypeptide receptor (hNpr1) antagonism - Primary qHTS. Atrial natriuretic peptide receptor 1 (Homo sapiens), P16066. HEK293 hNpr1 GloSensor cGMP, ANP-stimulated luminescence. Potency, µM (top dose mostly 46.3 µM), usual class: inhibitors. hit rate 1.6% among 76,000. AID 1347048, 2019; calls by dose curve; further: nearly all actives have a fitted effect of over 60% in size
Target sequence (P16066 whole entry, looked up): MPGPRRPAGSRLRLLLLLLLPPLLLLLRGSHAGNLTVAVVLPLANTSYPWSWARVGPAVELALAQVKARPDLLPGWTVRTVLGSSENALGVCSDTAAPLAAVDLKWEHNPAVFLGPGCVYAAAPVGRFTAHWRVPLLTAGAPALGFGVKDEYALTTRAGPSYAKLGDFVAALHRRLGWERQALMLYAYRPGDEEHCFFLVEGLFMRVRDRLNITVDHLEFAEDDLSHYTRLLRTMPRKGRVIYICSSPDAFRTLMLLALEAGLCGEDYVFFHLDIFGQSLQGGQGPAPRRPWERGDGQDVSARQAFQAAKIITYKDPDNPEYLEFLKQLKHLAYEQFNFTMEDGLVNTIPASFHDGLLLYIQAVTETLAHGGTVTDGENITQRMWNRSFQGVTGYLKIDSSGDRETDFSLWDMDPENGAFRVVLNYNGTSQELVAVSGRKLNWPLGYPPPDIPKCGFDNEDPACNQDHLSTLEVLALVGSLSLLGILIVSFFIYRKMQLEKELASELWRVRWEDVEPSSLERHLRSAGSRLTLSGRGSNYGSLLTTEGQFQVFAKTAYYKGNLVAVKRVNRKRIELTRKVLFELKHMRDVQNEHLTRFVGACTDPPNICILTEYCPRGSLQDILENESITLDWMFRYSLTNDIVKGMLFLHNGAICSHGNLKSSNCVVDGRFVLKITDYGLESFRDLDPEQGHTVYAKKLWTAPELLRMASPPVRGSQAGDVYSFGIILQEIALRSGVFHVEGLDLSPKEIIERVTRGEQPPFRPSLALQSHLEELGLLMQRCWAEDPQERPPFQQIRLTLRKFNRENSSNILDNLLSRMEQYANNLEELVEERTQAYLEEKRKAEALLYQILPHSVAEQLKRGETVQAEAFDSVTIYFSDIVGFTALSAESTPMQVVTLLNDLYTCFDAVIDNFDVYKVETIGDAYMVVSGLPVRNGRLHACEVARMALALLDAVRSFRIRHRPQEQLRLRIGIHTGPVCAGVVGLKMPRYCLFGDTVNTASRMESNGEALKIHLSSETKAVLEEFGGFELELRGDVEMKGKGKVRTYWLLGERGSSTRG
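HEK293 cells stably expressing human Npr1 and cGMP GloSensor pGS-40F, loaded 2 h with 2% GloSensor reagent, given compound 30 min at room temperature. Luminescence read before and 20 min after 0.1 nM hNppA.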
HEK cytotox: Cytotoxic Profiling in HEK 293 Cell Line of Diverse Libraries Using Quantitative High-Throughput Screening. HEK 293 viability, ATP luminescence (CellTiter-Glo), 48-72 h. Potency, µM (doses to about 115 µM), most hits filed as inhibitors. hit rate 6.6% among 94,000. AID 1345083, 2018; further: nearly all actives have a fitted effect of over 60% in size
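Read-out: CellTiter-Glo ATP luminescence. Cells: HEK 293, 250 cells/well. Exposure: 48 or 72 hr, 37 degree Celsius.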
Numbers stand for hits; - = inactive; ? = inconclusive; . = no result shown; ! = a repeat was not active; [ ] = another dose, or the depositor's remark. Sampled rows, rich in hits. Any-hit rate of the full collection: about 10%. Unless noted, the call rests on the fitted dose curve; in most records, active means well fitted curve in the direction sought with a large enough effect; inconclusive means small, poorly fitted or top-dose-only effect, or another doubt; inactive means no such curve, though single readings can be large; an effect the other way counts as inactive or inconclusive.

SMILES	Luciferase inh	GPT2 inh	3T3 cytotox	hNpr1 antagonist	HEK cytotox
Cc1ccc(C2Cn3cnc(C(=O)N4CCC(C(=O)NCCc5ccccc5)CC4)c3CO2)cc1 (centres undefined)	?	-	-	-	-
O=C1C(Oc2ccc(F)cc2)C2(CCCCC2)N1Cc1ccc(F)cc1 (centres undefined)	.	-	25.1µM	.	39.8µM
CC(=O)N1CCCC(C(=O)N2CCC(c3nc4ncccc4[nH]3)C2)C1 (centres undefined)	.	-	-	.	-
Cn1nc(C2CCN(C(=O)[C@H]3CC(=O)NC(=O)N3)CC2)n(-c2ccccc2)c1=O	-	-	?	-	-
Cc1nn2c(c1-c1ccccc1Oc1ccccc1)N(CC1CCOCC1)CCC2	-	-	?	-	?
COc1ccc(-c2cc(C(=O)NC3CCNCC3)c3c(C)nn(-c4ccccc4)c3n2)cc1	.	-	7.1µM	.	25µM
Cc1ccc2[nH]c(=O)cc(C(=O)N3CCOC(CCCC(C)C)C3)c2c1 (centres undefined)	-	-[11.5 µM]	-	-	?
O=C(O)c1cc(-c2ccccc2)nc2ccccc12	.	-	.	.	.
O=[N+]([O-])c1cccc(-c2noc([C@@H]3Cc4nc[nH]c4CN3Cc3ccc(F)cc3)n2)c1	-	-	?	?	50µM
O=C(CNC(=O)c1ccc(-c2cccc(C(F)(F)F)c2)cc1)NCC1CC1	.	-	-	.	?
CCC1Oc2ccc(NC(=O)Cc3ccccc3)cc2CN(Cc2cccc(OC)c2)C1=O (centres undefined)	-	-	?	-	?
COc1ccccc1C(=O)N1CCC(CCOc2ccc(C)cc2)C1 (centres undefined)	-	-	?	?	40µM
COc1ccccc1-c1cccc(C(=O)N2CCC[C@H]2C(=O)NC2CC2)c1	.	-	-	.	-
Cn1ncc2c(C(=O)NCc3cccc(F)c3)cc(-c3ccc(C(F)(F)F)cc3)nc21	.	.	-	.	40µM
O=C(c1n[nH]c2ccccc12)N1CC(Oc2ccccc2-c2nc(-c3ccccc3)no2)C1	-	-	-	-	-
O=C(NCc1ccc(F)cc1)C1(CCO)CC12CCOCC2 (centres undefined)	-	-	-	-	-
CN1Cc2c(cc(N3CCOCC3)nc2-c2cccc(N[S+](C)(=O)[O-])c2)C1=O	-	-	14.1µM	-	?
COc1ccc2[nH]c(C[C@@H]3C[C@@H](C(C)C)[C@H](CNC(C)=O)C=C3C)nc2n1	-	-	?	-	70.8µM
CCc1cc(N2CCC(NCCc3cccc(Cl)c3)CC2)nc(C)n1	-	-	39.8µM	-	?
COc1cccc(-c2cccc(CN3CCCC3C(=O)NCc3cccc(F)c3)c2)c1 (centres undefined)	.	-	35µM	.	?
COc1ccc(-c2noc(CC3CCN(C(=O)C4CC4)CC3)n2)cc1	-	-	?	?	?
O=C(NCC1CCCO1)c1ccnc(-c2nnc3ccc(Nc4ccccc4)nn23)c1 (centres undefined)	-	-	?	-	?
Cc1nn(-c2ccccc2)c(C)c1[C@@H]1C=C[C@@H](NC(=O)c2ccc(N(C)C)cc2)C1	?	-	?	?	71µM
O=C(NCC(=O)N1CCC(c2ccccc2)CC1)c1cccc(-c2ccsc2)c1	.	-	?	.	35µM
O=C(Nc1cccc(C(F)(F)F)c1)O[C@@H]1CO[C@H]2[C@@H]1OC[C@@H]2NC(=S)Nc1ccc(Cl)cc1	-	-	?	-	45µM
SMILES	Luciferase inh	GPT2 inh	3T3 cytotox	hNpr1 antagonist	HEK cytotox
O=C(c1ccc(F)cc1)N1CCCC(C(=O)N2CCC(c3nc4ccncc4[nH]3)CC2)C1 (centres undefined)	.	-	-	.	-
COc1ccc(-c2cccc(C(=O)N3CCOCC3)c2)nn1	.	.	-	.	-
COc1cccc(CN2C(=O)OC3(CCN(C(=O)Cc4ccccn4)CC3)C2(C)c2cccnc2)c1 (centres undefined)	-	-	35µM	-	-
COc1ccc(C2(C(=O)N3CCCC(c4nc(-c5ccccc5)no4)CCNC(=O)CC3)CC2)cc1 (centres undefined)	-	-	?	-	?
Cc1ccc(-c2cc3c(=O)n(CCNC(=O)c4ccc(N(C)C)cc4)ccn3n2)cc1C	-	-	-	-	-
Cc1cc(Cl)ccc1-n1nc(C)c([C@@H]2C=C[C@@H](NC(=O)CCCC(=O)O)C2)c1C	?	-	-	-	-
CC1CCC(NC(=O)c2cc3n(n2)CC(c2ccc4c(c2)OCO4)OC3)CC1 (centres undefined)	-	-	?	-	22µM
O=C(NCc1ccc(F)cc1)c1ccc2nnc(Cc3ccc(Cl)cc3)n2c1	.	-	?	.	40µM
CNc1nc2c(c(C(=O)N3CCCC3)n1)CN(CCC(C)c1ccc(C)o1)CC2 (centres undefined)	-	-	-	-	-
O=C1[C@@H]2C[C@@H](O)CN2C2(CN(Cc3ccccn3)C2)C(=O)N1Cc1ccccc1F	-	-	-	-	-
CCN1CCN(c2ccc3nnc(C4CCC4)n3n2)CC1	-	-	-	-	-
COc1ccc(-c2noc(-c3ncn4c3COC(c3ccc(F)cc3)C4)n2)cc1OC (centres undefined)	-	-	28µM	-	?
COc1cccc(-c2cc(C(=O)NC3CCC3)c3cnn(C)c3n2)c1	.	.	?	.	79.4µM
CC(N)(Cc1ccc(O)c(O)c1)C(=O)O (centres undefined)	.	8.9µM	.	.	.
COc1cccc(C(=O)NC2CCN(c3ccnc4ccnn34)CC2)c1	.	-	?	.	35µM
O=C1NCC2(CCN(Cc3ccccc3)CC2)Oc2ccccc21	.	-	-	.	-
COc1ccc(N2Cc3c(NCC4CCCCCC4)ncnc3N(C)CC2=O)cc1	-	-	?	-	79.4µM
O=C(c1ccccc1)N1CCC2(C1)C(=O)N(CCc1ccccc1)c1ccccc12 (centres undefined)	-	-	?	-	35µM!
CCOc1cc(C)c(CN2CCCC(O)(CN(C)C)C2)cc1C(C)C (centres undefined)	-	-	39.8µM	-	35.5µM
COc1ccccc1CN1CC(c2noc(-c3ccc(C)cc3C)n2)CC1=O (centres undefined)	-	-	?	-	40µM
Cc1ccc([S+](=O)([O-])N2CCC(c3nn(-c4ccccn4)c(=O)[nH]3)CC2)cc1	.	-	?	.	?
Cc1noc(C)c1-c1cc2c(cc(-c3ccccc3)n2C)c(N(C)C)n1	-	-	?	-	?
C=CCN1Cc2cc(F)ccc2N(CC(O)Cc2ccccc2)CCC1=O (centres undefined)	.	.	-	.	?
CSc1ccc(-c2cccc(C(=O)NCCNC(=O)C3CC3)c2)cc1	.	-	?	.	?

Compound activity (PubChem)
